Inconclusive results are not listed. Where a call stands in place of a potency, no number is given. Values without a mark were called inactive. The source made the active and inactive calls. Calls follow the shape of the dose curve; as a rule, active = well fitted cell-killing curve with a large enough effect in the repeat runs; inconclusive = weak or mixed curves, or effect the other way; inactive = flat fitted curve, though single readings scatter.
How the values were obtained:
[1] = cAMP Responsive Elements (CRE) small molecule antagonists, cell-based qHTS assay: qHTS cell viability counter screen (AID 2060913); also: nearly all actives have a fitted effect of over 40% in size
Summary of the method: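 Cytotoxicity counter screen multiplexed with the CRE-bla antagonist read: HEK293T cells in DMEM with dialyzed FBS and 25 mM HEPES were treated 3 hrs under 0.25 uM final NKH477, then viability measured by CellTiter-Glo luminescence.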

[2] = cAMP Responsive Elements (CRE) small molecule agonists, cell-based qHTS assay: qHTS cell viability counter screen (AID 2060914);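 also: viability read after 3 h of compound exposure; nearly all actives have a fitted effect of over 50% in size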
Summary of the method: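 CRE-bla HEK293T cells in 10% dialyzed FBS medium were exposed to compounds for 3 h at 37C after 18 h plating. CellTiter-Glo was then added in the same wells, and luminescence was read after 30 min at room temperature.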

ClC1=C(Cl)C(Cl)(Cl)C(Cl)=C1Cl
Potency [1]: inactive | Potency [2]: inactive

O=C(Nc1ccccc1)c1cc([N+](=O)[O-])ccc1Cl
Potency [1]: inactive | Potency [2]: inactive

Clc1ccc(C(Cn2ccnc2)OCc2ccc(Sc3ccccc3)cc2)c(Cl)c1 (stereo not drawn)
Potency [1]: inactive | Potency [2]: inactive

CCN(CC)CCSC(=O)C(c1ccccc1)c1ccccc1
Potency [1]: inactive | Potency [2]: inactive

CC(=O)c1ccccc1[N+](=O)[O-]
Potency [1]: inactive | Potency [2]: inactive

CCCCCCCOC(=O)c1ccccc1C(=O)OCCCCCCC
Potency [1]: inactive | Potency [2]: inactive

Cc1ccc2c(n1)Oc1ccc(C(C)C(=O)OCC(=O)N(C)C)cc1C2 (stereo not drawn)
Potency [1]: inactive | Potency [2]: inactive

COc1cc2c(cc1OC)[C@@H]1CC(=O)[C@@H](CC(C)C)CN1CC2
Potency [1]: inactive | Potency [2]: inactive

CC1C(C)(C)C2=C(C(=O)CCC2)C1(C)C (stereo not drawn)
Potency [1]: inactive | Potency [2]: inactive

O=C(O)c1cc(=O)c2ccccc2o1
Potency [1]: inactive | Potency [2]: inactive

CC(C)CCCCCCOC(=O)CCCCC(=O)OCCCCCCC(C)C
Potency [1]: inactive | Potency [2]: inactive

CC(C)N(C)C
Potency [1]: inactive | Potency [2]: inactive

CCCCOC(=O)C(C)CC (stereo not drawn)
Potency [1]: inactive | Potency [2]: inactive

CN(C)c1ccc(CCO)cc1
Potency [1]: inactive | Potency [2]: inactive

CCOC(CN1CCN(CC(C)C(=O)c2ccccc2)CC1)c1ccccc1 (stereo not drawn)
viability change, negative = cytotoxic [1]: 1.27% [at 18.9 µM] | activity change, negative = cytotoxicity [2]: -1.12% [at 18.9 µM]

O=[N+]([O-])c1cc(Cl)c(Cl)c(Cl)c1Cl
Potency [1]: inactive | Potency [2]: inactive

C/C(=C(\CCO)SS/C(CCO)=C(\C)N(C=O)Cc1cnc(C)nc1N)N(C=O)Cc1cnc(C)nc1N
Potency [1]: inactive | Potency [2]: inactive

C1CSCCS1
Potency [1]: inactive | Potency [2]: inactive

O=C[C@H](O)[C@H](O)[C@H](O)CO
Potency [1]: inactive | Potency [2]: inactive

COC(=O)c1ccc(C(=O)OC)c(C(=O)OC)c1
Potency [1]: inactive | Potency [2]: inactive

CCOc1ccc(Cc2nccc3cc(OCC)c(OCC)cc23)cc1OCC
Potency [1]: inactive | Potency [2]: inactive

CC1=C(C(=O)O)N2C(=O)[C@@H](NC(=O)[C@H](N)c3ccccc3)[C@H]2SC1
Potency [1]: inactive | Potency [2]: inactive

Cc1cc(C2(c3cc(C)c(O)cc3C)OS(=O)(=O)c3ccccc32)c(C)cc1O
Potency [1]: inactive | Potency [2]: inactive

O=[N+]([O-])c1ccc2ncccc2c1
Potency [1]: inactive | Potency [2]: inactive

CC(CN)CCCN (stereo not drawn)
Potency [1]: inactive | Potency [2]: inactive

Nc1c(Cl)cc(Cl)cc1Cl
Potency [1]: inactive | Potency [2]: inactive

O=C(Cl)c1cccc([N+](=O)[O-])c1
Potency [1]: inactive | Potency [2]: inactive

OCCOc1cccc(OCCO)c1
Potency [1]: inactive | Potency [2]: inactive

C=C(C)c1cccc(C(=C)C)c1
Potency [1]: inactive | Potency [2]: inactive

CN1C(=O)c2ccccc2C1=O
Potency [1]: inactive | Potency [2]: inactive

O=C(Oc1ccccc1C(=O)O)c1ccccc1O
Potency [1]: inactive | Potency [2]: inactive

CC(C)N(c1ccccc1)C(C)C
Potency [1]: inactive | Potency [2]: inactive

C[C@@H]1[C@H](O)[C@@H](C)/C=C/C=C\C=C\C=C\C=C\C=C\C=C\[C@H](O[C@@H]2O[C@H](C)[C@@H](O)[C@H](N)[C@@H]2O)C[C@@H]2O[C@](O)(C[C@@H](O)C[C@@H](O)[C@H](O)CC[C@@H](O)C[C@@H](O)CC(=O)O[C@H]1C)C[C@H](O)[C@H]2C(=O)O (stereo in doubt)
Potency [1]: inactive | Potency [2]: inactive

CCCOCCOCCOCCO
Potency [1]: inactive | Potency [2]: inactive

BrCc1cccc(Oc2ccccc2)c1
Potency [1]: inactive | Potency [2]: inactive

O=C(O)[C@@H]1CSCN1
Potency [1]: inactive | Potency [2]: inactive

O=C1CCCN1C1CCCCC1
Potency [1]: inactive | Potency [2]: inactive

CC(=O)N[C@@H](Cc1ccc(O)cc1)C(=O)O
Potency [1]: inactive | Potency [2]: inactive

O=C(O)c1ccccc1-n1cc(C(=O)O)c(=O)c2cc(Nc3c(F)cc(F)cc3Cl)c(Cl)cc21
Potency [1]: inactive | Potency [2]: inactive

CN(C)c1ccc(O)c2c1C[C@H]1C[C@H]3[C@H](N(C)C)C(=O)C(C(N)=O)=C(O)[C@@]3(O)C(=O)C1=C2O
Potency [1]: inactive | Potency [2]: inactive

O=C1OCc2ccccc21
Potency [1]: inactive | Potency [2]: inactive

Oc1ccc2c(c1)-c1ccccc1C2
Potency [1]: inactive | Potency [2]: inactive

CCCCCCCCCCCc1ccccc1
Potency [1]: inactive | Potency [2]: inactive

CCc1ncc(C)[nH]1
Potency [1]: inactive | Potency [2]: inactive

CCCC(=O)Nc1ccc(OCC(O)CNC(C)C)c(C(C)=O)c1 (stereo not drawn)
Potency [1]: inactive | Potency [2]: inactive

Nc1nc2ccc([N+](=O)[O-])cc2s1
Potency [1]: inactive | Potency [2]: inactive

CC1=C(O)C(=O)OC1C (stereo not drawn)
Potency [1]: inactive | Potency [2]: inactive

CCCC(C(=O)OCCN(CC)CC)(c1ccccc1)c1ccccc1
Potency [1]: inactive | Potency [2]: inactive

COC(=O)CCCC(=O)O
Potency [1]: inactive | Potency [2]: inactive
